High-throughput results (PubChem)
In the library only some 8.9% were active in any assay of this set; here they are far more common.
D3 ag = qHTS of D3 Dopamine Receptor Agonist: qHTS; D3R DiscoveRx beta-arrestin cells, luminescence, 90 min; max activation, %; 0.58% of 410,000 active; AID 652048, 2013; in the data active means max activation above about 30%
Target sequence (P35462 whole entry, looked up): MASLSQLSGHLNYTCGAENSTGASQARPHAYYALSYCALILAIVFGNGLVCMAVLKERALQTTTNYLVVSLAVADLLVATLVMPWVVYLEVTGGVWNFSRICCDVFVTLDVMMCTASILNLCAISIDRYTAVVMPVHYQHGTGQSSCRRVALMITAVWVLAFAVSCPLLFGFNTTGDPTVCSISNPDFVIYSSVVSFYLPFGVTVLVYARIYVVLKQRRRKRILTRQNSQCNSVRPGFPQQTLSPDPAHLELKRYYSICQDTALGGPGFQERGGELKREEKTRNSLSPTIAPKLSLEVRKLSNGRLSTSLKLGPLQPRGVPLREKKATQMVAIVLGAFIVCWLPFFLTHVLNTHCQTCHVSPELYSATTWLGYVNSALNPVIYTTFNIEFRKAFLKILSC
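Cells at 1500/well, incubated overnight, then treated with pinned compounds (dopamine as control) for 90 min at 37 degrees C. DiscoveRx reagent added for 30 - 60 minutes at room temperature; luminescence read.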
SW480 rerep = A quantitative high throughput screen for small molecules that induce DNA re-replication in SW480 colon adenocarcinoma cells | SW480 DNA re-replication, Hoechst DNA content imaging, 48 h | Potency, µM (series often up to 46.1 µM), most hits filed as activators | 1.8% of 340,000 active; further: nearly all actives have a fitted effect of over 55% in size
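Image-based DNA-content assay: after two days of treatment, nuclei were labelled with the DNA dye Hoechst and imaged, and hits were compounds raising the count of nuclei showing high fluorescence intensity.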
KB-3-1 cytotox = qHTS assay for MDR1-selective chemotherapeutics: Primary screen using the parental adenocarcinoma cell KB-3-1 | KB-3-1 viability, CellTiter-Glo ATP luminescence, 72 h | Potency, µM (doses to about 46.1 µM), usual class: cytotoxic | 1.4% of 400,000 active; further: nearly all actives have a fitted effect of over 60% in size
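Parental KB-3-1 adenocarcinoma cells in phenol-red-free DMEM with 10% FBS were pin-treated with compounds at several concentrations, incubated 72 h at 37 °C, and viability read by CellTiter-Glo luminescence; concentration-effect curves were fitted after normalization.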
D3 antag = qHTS of D3 Dopamine Receptor Antagonist: qHTS; 2.5% of 360,000 active; max response, negative = inhibition, %; D3R cells, DiscoveRx beta-arrestin luminescence, antagonist mode; active compounds read low; D(3) dopamine receptor (Homo sapiens), P35462; AID 652054, 2013; in the data active means max response below about -50%; inconclusive means no clear call, values can overlap the other calls
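Cells plated overnight at 1500 cells/well, then exposed to library compounds with dopamine controls for 90 minutes at 37 degrees C. DiscoveRx reagent added for 30–60 minutes at room temperature; luminescence read, quantitative HTS format.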
MCF10A rereplic = A quantitative high throughput screen for small molecules that induce DNA re-replication in MCF 10a normal breast cells; MCF 10A DNA re-replication, Hoechst nuclear intensity, 48 h; Potency, µM (titrated, usually from 46.1 µM), hits mostly activators; 2.9% of 350,000 active; AID 624296, 2012; further: nearly all actives have a fitted effect of over 50% in size
KB-V1 MDR tox = qHTS assay for MDR1-selective chemotherapeutics: Primary screen using the drug-selected MDR subline cells KB-V1 | 3.4% of 400,000 active | KB-V1 MDR cells viability, CellTiter-Glo, 72 h | Potency, µM (series often up to 46.1 µM), actives largely listed as cytotoxic; further: nearly all actives have a fitted effect of over 60% in size
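KB-V1 MDR subline cells in DMEM (phenol-red free, 10% FBS) exposed to compounds in qHTS concentration series for 72 h at 37 degrees C. Viability read by CellTiter-Glo luminescence; concentration-effect curves fitted after normalization and correction.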
Each line names hits and unclear results; the compound was inactive in the other large screens. Unless noted, the call rests on the fitted dose curve; in most records, active means well fitted curve in the direction sought with a large enough effect; inconclusive means small, poorly fitted or top-dose-only effect, or another doubt; inactive means no such curve, though single readings can be large; an effect the other way counts as inactive or inconclusive.

CN(c1ccccc1)S(=O)(=O)c1nnc(NC(=O)c2ccco2)s1	none
CCOC(=O)CC1(C)NC(=O)c2c(C)sc(C(=O)OCC)c2N1 (configuration not stated)	KB-V1 MDR tox 16µM
Cn1nc(SCc2ccccc2)c(=O)[nH]c1=O	none (no result: SW480 rerep, MCF10A rereplic)
COc1ccc(NC(=O)c2sc3nc(C)c(C(=O)Nc4ccc(C)cc4C)c(-c4ccc(Cl)cc4)c3c2N)cc1	none (no result: SW480 rerep, D3 antag, MCF10A rereplic)
O=S(=O)(c1ccc(Cl)cc1)N1CCCCCC1	none
COc1cccc(N(C(=O)c2cnccn2)C(C(=O)NC2CCCCC2)c2ccc(Cl)cc2)c1 (configuration not stated)	none
CSc1cccc(NC(=O)CC(c2cccs2)N2Cc3ccccc3C2=O)c1 (configuration not stated)	none (no result: SW480 rerep, D3 antag, MCF10A rereplic)
COc1cc(OC)c(OC)cc1CCC(C)NCCC(c1ccccc1)c1ccccc1 (configuration not stated)	D3 antag -70.9, MCF10A rereplic inconclusive
CCOc1cc(/C=C2/SC(=S)N(CC3CCCO3)C2=O)ccc1O (configuration not stated)	SW480 rerep inconclusive, D3 antag -64, MCF10A rereplic inconclusive
COc1ccc(OC)c(S(=O)(=O)NC2CC(=O)N(c3cccc(F)c3)C2)c1 (configuration not stated)	SW480 rerep 6.5µM
CC1(Cn2ccnn2)[C@H](C(=O)O)N2C(=O)C[C@H]2S1(=O)=O (some centres not stated)	none (no result: D3 ag, KB-3-1 cytotox, D3 antag, KB-V1 MDR tox)
CCCCOC(=O)CC(CC(=O)OCCCC)(OC(C)=O)C(=O)OCCCC	none (no result: SW480 rerep, KB-3-1 cytotox, D3 antag, MCF10A rereplic, KB-V1 MDR tox)
O=C(Cc1cccc([N+](=O)[O-])c1)Nc1cccc(C(=O)N2CCOCC2)c1	D3 antag -51.0
Cc1nnc(SCC(=O)N(C)CC(=O)Nc2ccccc2Cl)s1	none
CCCCn1nnnc1C(c1ccccc1OC(F)(F)F)N1CCN(C/C=C/c2ccccc2)CC1 (configuration not stated)	D3 antag -59, KB-V1 MDR tox inconclusive (no result: SW480 rerep, MCF10A rereplic)
Cc1cccc(C)c1OCC(=O)Nc1c(C(=O)c2ccccc2)oc2ccccc12	none (no result: SW480 rerep, D3 antag, MCF10A rereplic)
COc1ccc(C(=O)NCC(c2cccnc2)N2CCN(c3ccccc3F)CC2)cc1OC (configuration not stated)	none (no result: SW480 rerep, D3 antag, MCF10A rereplic)
Cc1onc(-c2ccccc2Cl)c1C(=O)N1CCc2ccccc21	D3 antag inconclusive, KB-V1 MDR tox 23µM
CC(C)c1ccc(/C=C/C(=O)N2CCOCC2)cc1	MCF10A rereplic inconclusive
COc1ccc2c(c1)c(C(=O)N/N=C/c1ccc(Br)cc1)c(C)n2C	SW480 rerep 10µM, KB-3-1 cytotox inconclusive, MCF10A rereplic 13µM, KB-V1 MDR tox inconclusive
O=C1CC(N2CCOCC2)C(=O)N1Cc1ccc(N2CCCC2=O)cc1 (configuration not stated)	none
Cc1sc(N/N=C/c2cccnc2)nc1-c1ccccc1	SW480 rerep inconclusive, KB-3-1 cytotox inconclusive, MCF10A rereplic inconclusive, KB-V1 MDR tox 12µM
COC(=O)[C@@]12C[C@@H](CC(=O)NCCC(C)C)C(=O)N(CCc3ccc(OC)c(OC)c3)C1=CCC(C)(C)C2	KB-V1 MDR tox inconclusive (no result: SW480 rerep, MCF10A rereplic)
O=C1c2ccccc2C(=O)N1CCCc1c[nH]c2ccc(Cl)cc12	KB-3-1 cytotox inconclusive, KB-V1 MDR tox 20.6µM
COc1cc(/C=c2\sc3n(c2=O)C(c2ccccc2)C(c2ccccc2)=NN=3)ccc1O (configuration not stated)	D3 antag -76, MCF10A rereplic inconclusive
COc1ccccc1NC(=O)N(C)C[C@@H]1OCc2cnnn2CCCC(=O)N([C@@H](C)CO)C[C@H]1C	none (no result: SW480 rerep, MCF10A rereplic)
C=CCN1C(=O)/C(=C2/Sc3ccccc3N2CC)SC1=S	SW480 rerep inconclusive, MCF10A rereplic inconclusive
O=C(CSC1CS(=O)(=O)c2cc([N+](=O)[O-])ccc21)NNC(=O)c1ccccc1 (configuration not stated)	SW480 rerep 9.2µM, MCF10A rereplic inconclusive
Cc1ccc(N2C(=O)[C@@H]3CSC(c4ccc(Cl)cc4)N3C2=O)cc1 (some centres not stated)	none (no result: SW480 rerep, D3 antag, MCF10A rereplic)
CC1CC1C(=O)Nc1nc(-c2ccccc2)cs1 (configuration not stated)	none
Cc1[nH]n(-c2ccccc2)c(=O)c1/C=N/N1CCOCC1	none
CCc1ccccc1NC(=O)CN(C)C(=O)CSc1nnc(Nc2cccc(C)c2C)s1	KB-V1 MDR tox 18µM
CC(C)(C)c1ccc(-n2nc(C(N)=O)c(O)cc2=O)cc1	SW480 rerep inconclusive
Cc1cc(NC(=O)COC(=O)c2ccc(S(=O)(=O)N3CCCc4ccccc43)cc2)no1	SW480 rerep 15µM, KB-3-1 cytotox 15µM, MCF10A rereplic 9.2µM, KB-V1 MDR tox inconclusive
CN(C)C(CNc1ccc(S(C)(=O)=O)cc1[N+](=O)[O-])c1ccccc1 (configuration not stated)	D3 antag -64
Cc1cc(Nc2ccccc2C)n2nc(Cc3ccc(Cl)cc3)nc2n1	none (no result: SW480 rerep, D3 antag, MCF10A rereplic)
CCn1nc(NC(=O)c2ccco2)c2cc3ccccc3nc21	SW480 rerep inconclusive, D3 antag inconclusive, MCF10A rereplic 20.6µM, KB-V1 MDR tox inconclusive
O=[N+]([O-])c1ccc(N(CC2CO2)S(=O)(=O)c2ccccc2)cc1 (configuration not stated)	none
Cc1cccc2c(N)c3c(nc12)CCCC3 (tested in a mixture with another compound)	SW480 rerep inconclusive, MCF10A rereplic inconclusive
O=C(NNC(=O)c1sc2cccc(Cl)c2c1Cl)NC1CCCCC1	D3 antag -74
O=C(CSc1ncnc2c1cnn2CCc1ccccc1)Nc1cccc(C(F)(F)F)c1	MCF10A rereplic inconclusive
CC(C)(C)C(=O)NC(=S)NNC(=O)c1sc2ccccc2c1Cl	SW480 rerep inconclusive, KB-3-1 cytotox 9.2µM, MCF10A rereplic 12µM, KB-V1 MDR tox 10µM
COc1cc2c(c(OC)c1OC)C(c1ccc3c(c1)OCO3)CC(=O)O2 (configuration not stated)	MCF10A rereplic inconclusive
O=C(Nc1ccccc1C(=O)O)c1ccc(Br)c(S(=O)(=O)NCc2ccccc2)c1	D3 ag 38.9
Cc1ccc(C)c(Cn2c3ccccc3c3cnn(CC(=O)NCc4ccccc4)c(=O)c32)c1	none (no result: SW480 rerep, D3 antag, MCF10A rereplic)
COc1ccc(CNC(=O)c2cnc3sc(N4CCOCC4)nn3c2=O)cc1	none (no result: SW480 rerep, KB-3-1 cytotox, D3 antag, MCF10A rereplic, KB-V1 MDR tox)
CCC1(C)Cc2ccccc2-c2nc(NCCO)[nH]c(=O)c21 (configuration not stated)	D3 antag -52, KB-V1 MDR tox inconclusive
CCOc1cccc(OCCCCN2CCCCC2)c1	D3 antag -66
CC(=O)/C(C#N)=C1\NC(=O)C(Cc2ccccc2)S1 (configuration not stated)	SW480 rerep inconclusive, KB-3-1 cytotox 15µM, KB-V1 MDR tox 13µM
